Whole data set: some 39,000 sequences, median “fluorescence intensity (a.u.)” near 4,300, cut for the highest 2% near 39,000. The entries come from a sample that favours the highest values as a whole.
Target: T1, OsSMF1 (Oryza sativa, UniProt Q6ZLB0 1-436)
T1 sequence: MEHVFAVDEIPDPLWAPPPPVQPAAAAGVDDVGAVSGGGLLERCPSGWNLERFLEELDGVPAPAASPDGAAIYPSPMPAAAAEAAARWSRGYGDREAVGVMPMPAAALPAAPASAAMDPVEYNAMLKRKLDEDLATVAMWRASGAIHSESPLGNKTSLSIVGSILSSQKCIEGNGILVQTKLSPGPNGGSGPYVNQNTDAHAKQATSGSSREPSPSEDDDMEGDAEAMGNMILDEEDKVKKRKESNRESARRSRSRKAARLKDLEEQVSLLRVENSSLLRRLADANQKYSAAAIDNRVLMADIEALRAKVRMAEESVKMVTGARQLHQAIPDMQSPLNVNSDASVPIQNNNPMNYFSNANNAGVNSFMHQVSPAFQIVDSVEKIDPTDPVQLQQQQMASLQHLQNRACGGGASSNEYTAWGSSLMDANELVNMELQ
Test: protein-binding microarray (RPBM); PBS, 2% BSA, 51.3 ng/ul salmon testes DNA, 50 uM zinc acetate, 200 nM TF, 25 C, 1 h; high values mean tight binding
Conditions: protein: recombinant; tags: N-terminal polyhistidine and DsRed monomer fusion (pET32a); chain copies: 2; label: CyDye5-dUTP incorporated in the synthesized complementary strand; 3' TTTTT single-stranded linker to array surface; dsDNA, one strand shown
Procedure, shortened: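 Per-feature fluorescence intensity (arbitrary units), read on an Axon 4000B scanner, is the binding signal. Transcription factors carrying an N-terminal polyhistidine tag and DsRed fusion were expressed in E. coli BL21-CodonPlus and purified on Ni–NTA. A custom Agilent array, made double-stranded by primer extension with Cy5-dUTP and blocked with 2% BSA, was incubated with 200 nM protein in PBS, 2% BSA, salmon testes DNA and 50 µM zinc acetate at 25 °C for 1 h and then washed.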

Row | Sequence | binding signal
1 | GTTGTCAGTTGGATAGAACCAGTCCAGGAACGTGTGGCCCCGGAGTCACCTAGTGCAG | 3240 fluorescence intensity (a.u.)
2 | CCTCTAGATCCTCTATGGTACTATATGTACAGTGCTGTTTCGGAGTCACCTAGTGCAG | 42900 fluorescence intensity (a.u.)
3 | GAAAGTTGCTGCGAACATACGTGATGACGCGACTAAAGCTCGGAGTCACCTAGTGCAG | 5210 fluorescence intensity (a.u.)
4 | CGAGGCGGGGTGCACCTTCATGGTCAGTGGCCCGTGGTTCCGGAGTCACCTAGTGCAG | 4270 fluorescence intensity (a.u.)
5 | CTAAAACAGGCGAGTAGGATATACTACCTTCAATTATATTCGGAGTCACCTAGTGCAG | 40600 fluorescence intensity (a.u.)
6 | CACCCTTAAATCATATATGTGGTTTTAATATTTGGGGATGCGGAGTCACCTAGTGCAG | 33200 fluorescence intensity (a.u.)
7 | TGAATATAAACACAACTACATTTAGCGACAGAAGAAGAACCGGAGTCACCTAGTGCAG | 40600 fluorescence intensity (a.u.)
8 | CAACAAATTTAAATTTATAGACGTCACCATACTGAAGGCGCGGAGTCACCTAGTGCAG | 5460 fluorescence intensity (a.u.)
9 | GTGAGAGAAGCCGCCTTGGATGATGTCAACCATGGTGGCGCGGAGTCACCTAGTGCAG | 6930 fluorescence intensity (a.u.)
10 | AATTATCATAAAACAACATATTTAAACCATGGTAACATAACGGAGTCACCTAGTGCAG | 6200 fluorescence intensity (a.u.)
11 | CTGCACTACGCCGCAGACGAACTGACGTGGTCGTATAAAACGGAGTCACCTAGTGCAG | 5790 fluorescence intensity (a.u.)
12 | ATTCCAATTCCAGCTCAATGCTGCACGGAATCTCCTCTTCCGGAGTCACCTAGTGCAG | 4140 fluorescence intensity (a.u.)
13 | TGATGGCCGGTGATCAGTGGCATGTGCATGTTATATTATTCGGAGTCACCTAGTGCAG | 3260 fluorescence intensity (a.u.)
14 | CAAACAAGGACCGTAGACACTCTAACCAACCCCAATAACACGGAGTCACCTAGTGCAG | 31300 fluorescence intensity (a.u.)
15 | GCACCAGCCAGTCAGCCCACCATTTCAAACGCCACACTCACGGAGTCACCTAGTGCAG | 60800 fluorescence intensity (a.u.)
16 | GTTTTGGTATTGGCTATAAAATGACATGGATGTTATTGGACGGAGTCACCTAGTGCAG | 4760 fluorescence intensity (a.u.)
17 | TAGTAGTACTATGTAACCGGTACAGTCACCAAAACAGGGTCGGAGTCACCTAGTGCAG | 5260 fluorescence intensity (a.u.)
18 | GAAACCCGGCCACATCACTCCTTCCCTATGCTCCAGTGAGCGGAGTCACCTAGTGCAG | 8040 fluorescence intensity (a.u.)
19 | GTTGTTGATGTGATTGTGTGTATTCAAGTAGAGATTGGGTCGGAGTCACCTAGTGCAG | 3240 fluorescence intensity (a.u.)
20 | TTATTTTGGTCAGTTGAAGTGTGGAAAATGGTGAAAATCTCGGAGTCACCTAGTGCAG | 3880 fluorescence intensity (a.u.)
21 | CGAATTTGCTACCCCATTTCACAAATCAAAAGTGCAAAGCCGGAGTCACCTAGTGCAG | 29200 fluorescence intensity (a.u.)
22 | AAGCTGTTTCACAAGGCAGTTTTGCATACGTGGCGGGCTGCGGAGTCACCTAGTGCAG | 21500 fluorescence intensity (a.u.)
23 | ACGCAGCGGGCCAACTCCAACTCATCCCCAGCCTCCACCACGGAGTCACCTAGTGCAG | 4360 fluorescence intensity (a.u.)

Row | Sequence | binding signal
24 | GCCCTGTTCCCTGCAGAGAATCATTATATACTCCCTCCAACGGAGTCACCTAGTGCAG | 48100 fluorescence intensity (a.u.)
25 | CTTAAAGCAGTTTGACTTTGACCAAAGTCAAAACGTCTTACGGAGTCACCTAGTGCAG | 40600 fluorescence intensity (a.u.)
26 | CAAATGCAGAAAAGATAATCTCCTTTCTCTCTCTATTAAACGGAGTCACCTAGTGCAG | 31100 fluorescence intensity (a.u.)
27 | GTTCGCGGGCCGCGAACGTCCACGTACTAGACGCCCCTCACGGAGTCACCTAGTGCAG | 4050 fluorescence intensity (a.u.)
28 | CGTGCATCCGCTTGTGCTGCCACTTCGACAGCCCGCCCGGCGGAGTCACCTAGTGCAG | 3570 fluorescence intensity (a.u.)
29 | GCCCACGCTCACCGACTCCATCGACGTCACGCTCACCGCCCGGAGTCACCTAGTGCAG | 5090 fluorescence intensity (a.u.)
30 | GTGCGGATGGGGAGGTGTGGTGGAAGGGTGGACAGTGGAGCGGAGTCACCTAGTGCAG | 3410 fluorescence intensity (a.u.)
31 | GACAGTAGCAGCAGTGGACACGTCGATTTCGCAATTCGTGCGGAGTCACCTAGTGCAG | 5760 fluorescence intensity (a.u.)
32 | ATCTTATGGAATCCTATGAAATTCATATGGAATGCCTAATCGGAGTCACCTAGTGCAG | 65000 fluorescence intensity (a.u.)
33 | CGCCGGTGCTGATGCTGATCGATCTTACGTCGCGTCGCGACGGAGTCACCTAGTGCAG | 3280 fluorescence intensity (a.u.)
34 | GCTTTGCATAGGCACTTTCAAAACTAGATATTAGTAACGCCGGAGTCACCTAGTGCAG | 51000 fluorescence intensity (a.u.)
35 | TATCCAGGCGCACGACACTTGACAACTCTGTACTACGTAGCGGAGTCACCTAGTGCAG | 38900 fluorescence intensity (a.u.)
36 | TCCTCCATCGCCGCCTTCACCGAGTCACCGCCCGTCATCCCGGAGTCACCTAGTGCAG | 3380 fluorescence intensity (a.u.)
37 | ATAACGGTGCTAATCTACTGGTGACTGTGCCTGGTGGTGGCGGAGTCACCTAGTGCAG | 4380 fluorescence intensity (a.u.)
38 | CTTTGCCACGGCGGTCTCTCGTCCTCTTCCTCCTCTCCGCCGGAGTCACCTAGTGCAG | 4190 fluorescence intensity (a.u.)
39 | AAATAACAAAATTACAAGTTTAACATAAATATGTAATCACCGGAGTCACCTAGTGCAG | 21200 fluorescence intensity (a.u.)
40 | CTAGCTACTTCTATCCTCCACCTCCTAAATGATCGATTTGCGGAGTCACCTAGTGCAG | 3740 fluorescence intensity (a.u.)
41 | CTAAACAAAGGATGAGGCTATGAGCACCCACCAACCATACCGGAGTCACCTAGTGCAG | 34200 fluorescence intensity (a.u.)
42 | CTCGACATTGCTGGCAATGCCTGGGAGATTGCTTGCCATGCGGAGTCACCTAGTGCAG | 3180 fluorescence intensity (a.u.)
43 | TAATAAGAGGCTGTAAGTCGGCTAAATGCTGAGGTGGAGGCGGAGTCACCTAGTGCAG | 8660 fluorescence intensity (a.u.)
44 | TGCGCGTCCTGCTCGCCGCTGCCCTCGCTGAGGAGCTCTCCGGAGTCACCTAGTGCAG | 63600 fluorescence intensity (a.u.)
45 | CGCGCGTGCGGTTCTTGTGTCCGAGGGTGGTGGTGTGTGGCGGAGTCACCTAGTGCAG | 3360 fluorescence intensity (a.u.)

Reference: article PMC7819943, “Rice protein-binding microarrays: a tool to detect cis-acting elements near promoter regions in rice”
